# Bioassay records deposited in PubChem BioAssay by Broad Institute.
# Most compounds without a hit are left out; they make up all but 2.6% or so of the library.
# c-Myc SMM: binders of human c-Myc, primary screen, biochemical, small molecule microarray, anti-His fluorescence | 17,000 tested, 1.5% active | calls only | AID 624141, 2012 | His-c-Myc binding | Myc proto-oncogene protein (Homo sapiens), P01106;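 active means spot fluorescence over background with P-value below 7% in all four replicate spots, showing protein binding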;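 further: score is binary with 100 for all four spots passing and 0 otherwise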
# NFkB SMM: binders of NF-kB p50 subunit, primary screen, biochemical, small molecule microarray, anti-His fluorescence. AID 624139, 2012. 17,000 tested, 1.3% active. anti-His fluorescence binding. calls only;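 active means spot fluorescence over background significantly raised, with a chance value under 7% in all four replicate spots of the compound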;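 further: probe protein is his-tagged human p50 processed subunit at 1 µg/ml; raw spot fluorescence signals with no normalization applied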
# p53 PUMA act: mutant p53 pathway re-activators, primary screen, cell-based, SW480, luciferase, single point, HTS | AID 624151, 2012 | SW480 PUMA-promoter luciferase, p53 mutant reactivation | 28,000 tested, 1.5% active | activation, % at 9.98 µM; in the data active means activation above about 52%
# STAT3 binder: STAT3 binders, primary screen, biochemical, small molecule microarray, single point, set 2; calls only; Signal transducer and activator of transcription 3 (Homo sapiens), P40763; His-STAT3 binding, anti-His fluorescence; 17,000 tested, 0.2% active;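 active means compounds whose four printed spots each show fluorescence over background unusually high for their array block, chance value under 7%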
# Target sequence (P40763 whole entry, looked up): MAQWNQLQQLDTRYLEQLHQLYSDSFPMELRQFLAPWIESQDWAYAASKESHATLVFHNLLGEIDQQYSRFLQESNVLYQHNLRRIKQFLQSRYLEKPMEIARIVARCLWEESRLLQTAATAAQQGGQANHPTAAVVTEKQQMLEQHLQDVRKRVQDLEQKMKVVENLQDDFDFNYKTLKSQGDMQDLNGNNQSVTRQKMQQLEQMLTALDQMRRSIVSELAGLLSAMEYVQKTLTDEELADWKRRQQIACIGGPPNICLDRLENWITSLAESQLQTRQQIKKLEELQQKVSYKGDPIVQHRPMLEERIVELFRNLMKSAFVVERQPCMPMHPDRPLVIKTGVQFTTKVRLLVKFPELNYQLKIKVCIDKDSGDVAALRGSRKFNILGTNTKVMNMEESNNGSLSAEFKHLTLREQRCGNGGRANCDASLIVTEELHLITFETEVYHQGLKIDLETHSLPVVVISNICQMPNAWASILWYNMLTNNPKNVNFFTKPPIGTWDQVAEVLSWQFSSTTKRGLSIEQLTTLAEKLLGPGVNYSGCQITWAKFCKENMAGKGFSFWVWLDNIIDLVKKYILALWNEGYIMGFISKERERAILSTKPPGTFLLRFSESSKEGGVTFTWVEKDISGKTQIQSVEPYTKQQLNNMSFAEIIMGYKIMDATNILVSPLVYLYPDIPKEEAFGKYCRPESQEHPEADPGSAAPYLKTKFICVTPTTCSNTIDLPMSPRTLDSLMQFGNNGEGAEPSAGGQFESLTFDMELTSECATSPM
# mut p53 SMM: binders of human mutant p53, primary screen, biochemical, small molecule microarray, anti-GST fluorescence; calls only; small molecule microarray binding; mutant tumor protein p53 (GST-tagged), Homo sapiens; 17,000 tested, 0.4% active; AID 624136, 2012;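 active means compounds whose four printed spots each glow above background more than chance allows, each with a p-value under 7%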
# * = called active by the depositor; i = inactive; · = no result given; + = active, no number.
SMILES,c-Myc SMM,NFkB SMM,p53 PUMA act,STAT3 binder,mut p53 SMM
O=C1CC(c2cccs2)Cc2nc(NCCN3CCOCC3)ncc21 (stereo not drawn),i,i,10.6,i,i
Cc1noc(C)c1S(=O)(=O)N(C)C[C@@H]1OCCCC[C@H](C)Oc2ccc(NC(=O)NC(C)C)cc2C(=O)N([C@@H](C)CO)C[C@H]1C,i,i,-6.2,i,i
O=C1/C(=C/c2ccc(N3CCOCC3)cc2)CCC1C1CCCC1 (stereo not drawn),·,·,65.5*,·,·
OCc1nc2ccccc2n1CCCOc1ccc(Br)cc1,·,·,55.9*,·,·
COc1ccc2c(=O)c(-c3ccc(OC)c(OC)c3)coc2c1,i,i,123.5*,i,i
CCCn1cnc2cc(NCc3ccccn3)ccc21,i,i,77.5*,i,i
O=C(CN1C(=O)C2C3C=CC(C4CC34)C2C1=O)Nc1ccc(Oc2ccc(Br)cc2)cc1 (stereo not drawn),·,·,-45.9,·,·
Cc1noc(C)c1S(=O)(=O)N(C)C[C@H]1OCCCC[C@@H](C)Oc2ccc(NC(=O)NC(C)C)cc2C(=O)N([C@@H](C)CO)C[C@H]1C,+,i,3.8,i,i
O=C(O)CCC(=O)Nc1ccccc1C(=O)O,+,i,-4.3,i,i
CCOC(=O)c1cnc2c(C)c(C)ccc2c1NCCN(C)C,i,i,41.6,i,+
COc1ccc(S(=O)(=O)Nc2ccc3c(c2)C(=O)N([C@@H](C)CO)C[C@@H](C)[C@@H](CN(C)S(C)(=O)=O)OCCCC[C@@H](C)O3)cc1,·,·,3.2,·,·
Cc1ccc(NS(=O)(=O)c2cccc(C(=O)Nc3ccccc3C(=O)O)c2)cc1,·,·,2.7,·,·
COc1ccc(OC)c(NC(=O)c2ccc(CSc3nnc(C)s3)cc2)c1,i,i,61.8*,i,i
COc1ccc(C(NC(=O)c2ccccc2)c2ccc3cccnc3c2O)c(OC)c1 (stereo not drawn),·,·,-75.7,·,·
CS(=O)(=O)N(CC(=O)Nc1cccc([N+](=O)[O-])c1)c1ccc2c3c(cccc13)CC2,i,i,-23.5,i,i
O=C(c1ccccc1Cl)n1nc(-c2ccccc2)nc1NCc1ccco1,·,·,25.6,·,·
Cc1ccc(F)c(NC(=O)CSc2nnc(-c3ccccc3)n2C)c1,·,·,7.5,·,·
O=C(O)CCn1nc(-c2ccc(F)cc2)ccc1=O,·,·,10.8,·,·
CC(C)(C)[C@@H]1C=C(C(=O)O)O[C@H](OCc2ccc(CO)cc2)C1,i,+,·,i,i
C[C@@H]1CN([C@H](C)CO)C(=O)c2cc(NC(=O)Cc3ccccc3)ccc2O[C@H]1CN(C)Cc1ccc(Cl)c(Cl)c1,·,·,2.9,·,·
Cc1ccc([N+](=O)[O-])cc1N(CC(=O)Nc1ccc(I)cc1)S(C)(=O)=O,·,·,-87.0,·,·
CCN(CC(=O)Nc1ccccc1)S(=O)(=O)c1ccc(F)cc1,·,·,2.0,·,·
Cc1ccc(C(=O)O)cc1NC(=O)COc1ccc(I)cc1,i,i,43.8,i,i
COc1ccccc1CNC(=O)c1cc2ccccc2oc1=O,·,·,87.9*,·,·
C/C=C(\C)C(=O)O[C@@H]1[C@@H](OC(C)=O)C2[C@@]3(C)CC[C@H](OC4CC(OC)C(OC5CC(OC)C(OC6CC(OC)C(OC7OC(C)C(OC8OC(CO)C(O)C(O)C8O)C(OC)C7O)C(C)O6)C(C)O5)C(C)O4)CC3=CC[C@@]2(O)[C@@]2(O)CC[C@H](C(C)=O)[C@@]12C (stereo partly drawn),+,+,-0.8,i,i
SMILES,c-Myc SMM,NFkB SMM,p53 PUMA act,STAT3 binder,mut p53 SMM
COC(=O)[C@]1(Cc2ccccc2)N=C(c2ccc(OCCCO)cc2)O[C@@H]1c1ccccc1N=[N+]=[N-],i,+,·,i,+
Cn1c(SCC(=O)O)nnc1-c1ccccc1,i,i,6.7,i,i
Cc1cccnc1NC(=S)NC(=O)c1cncc(Br)c1,+,i,108.2*,i,i
CC1(C)CC(=O)c2c(O)cc(OCC(=O)c3ccccc3)cc2O1,i,i,62.3*,i,i
O=C(O)CSc1c[nH]c2ccccc12,+,i,-5.6,i,i
CC(Sc1ncnc2sc(-c3ccccc3)cc12)C(=O)Nc1ccccc1C(F)(F)F (stereo not drawn),·,·,43.2,·,·
COc1ccccc1CN1CCN(Cc2cccnc2)CC1,+,i,0.7,i,i
CS(=O)(=O)N(CC(=O)Nc1ccc(Oc2ccccc2)cc1)c1ccc2c(c1)OCCO2,·,·,27.5,·,·
CC(C)NC(=O)N(C)C[C@H]1OCCCC[C@H](C)Oc2ccc(NC(=O)c3ccncc3)cc2C(=O)N([C@@H](C)CO)C[C@H]1C,i,i,4.5,i,i
CC(C)OC(=O)CSc1nc2c(cc1C#N)CCCCC2,·,·,98.1*,·,·
CN1CCN(C(=O)CN(c2cccc(Cl)c2)S(=O)(=O)c2ccc(Cl)cc2)CC1,·,·,-3.9,·,·
C/C=C(\C)C(=O)OC(C)(C)C1Cc2cc3ccc(=O)oc3cc2O1 (stereo not drawn),i,i,-15.6,i,+
C[C@@H]1CCCCO[C@H](CN(C)C(=O)CCC(F)(F)F)[C@@H](C)CN([C@H](C)CO)C(=O)c2cc(NS(=O)(=O)c3cccs3)ccc2O1,i,i,-4.5,i,i
C[C@@H]1CN([C@@H](C)CO)C(=O)c2cc(NC(=O)c3ccncc3)ccc2O[C@@H](C)CCCCO[C@H]1CN(C)CC1CCCCC1,·,·,1.6,·,·
CC(=O)c1ccc(NC(=O)CSc2nc(C)cc(C)c2C#N)cc1,i,i,140.1*,i,i
CC(=O)Nc1ccc(NC(=O)CN(c2cccc(Br)c2)S(C)(=O)=O)cc1,·,·,4.5,·,·
OC(COc1ccc(Cl)cc1)CSc1ccccn1 (stereo not drawn),i,i,77.7*,i,i
C[C@@H]1CCCCO[C@H](CN(C)C(=O)Nc2ccc(C(F)(F)F)cc2)[C@H](C)CN([C@H](C)CO)C(=O)c2cc(NS(C)(=O)=O)ccc2O1,+,i,-11.2,i,i
COC(=O)C1=C2CC[C@H](CO)NC(=O)N[C@H](Cc3ccccc3)C(=O)NCc3cn(nn3)C[C@@H](Cc3ccccc3)NC(=O)c3oc(c(C(=O)OC)c3C(=O)OC)CC[C@H](CO)NC(=O)N[C@H](Cc3ccccc3)C(=O)NCc3cn(nn3)C[C@@H](Cc3ccccc3)NC(=O)C(=C1C(=O)OC)O2,i,i,·,+,i
